Assay: DUSP6 inhibitors restoring Erk phosphorylation by chemical complementation, primary imaging in DUSP6-transfected HeLa (AID 609)
Conditions: HeLa MKP-3 transfected, phospho-Erk imaging KS statistic; measured here: nuclear c-Myc green intensity z-score; at 10 µM; cells stimulated with TPA for 15 min

Structure (SMILES) | z-score
O=C(c1ccc(=O)oc1)N1CCN(c2ccc(F)cc2)CC1 | -0.0445
CC(C)(C)C1=Nn2c(nnc2-c2ccco2)SC1 | 0.534
COc1cc(OC)cc(C(=O)N2CCC(N3CCCCCC3)CC2)c1 | -1.95
COc1cc(=O)n2c(-c3ccccc3)csc2n1 | 1.4
COc1ccccc1OCC(=O)Nc1ccc(S(=O)(=O)Nc2cc(C)nc(C)n2)cc1 | 1.18
COCCCNC(=O)c1c(N)n(/N=C/c2cccs2)c2nc3ccccc3nc12 | -0.623
CCOC(=O)CNS(=O)(=O)c1cc(-c2nn(C)c(=O)c3ccccc23)ccc1C | -1.09
N#CC1=C(SCc2ccccc2)NC2=C(C(=O)CCC2)C1c1ccc2c(c1)OCO2 (centres undefined) | -1.14
CCOC(=O)c1[nH]c2cc3c(cc2c1NC(=O)CN1CCc2ccccc2C1)OCO3 | -0.223
CCOC(=O)c1ccc(NC(=O)CCC(CC)C(=O)O)cc1 (centres undefined) | -1.56
CCOC(=O)CSc1nc2ccccc2c(=O)n1C | 1.67
CC(O)Cn1ccccc1=N (centres undefined) | -0.0061
CC1CN(C2CCN(S(=O)(=O)Cc3ccccc3)CC2)CC(C)O1 (centres undefined) | 0.313
CN1CCN(c2ncnc3c2[nH]c2ccc(F)cc23)CC1 | 0.264
COc1cc(-c2nn3c(C4CCCCC4)nnc3s2)cc(OC)c1OC | 0.143
O=C1OC(Nc2ccc(Br)cn2)c2ccccc21 (centres undefined) | -0.569
Cc1nnc2n(Cc3ccccc3)c(=O)c3c4c(sc3n12)CN(Cc1ccccc1)CC4 | 0.579
O=C(O)C(Cc1c[nH]c2ccccc12)NS(=O)(=O)c1cccc2nsnc12 (centres undefined) | -0.134
Cc1ccc(C(=O)C2=C(O)C(=O)N(c3ncccn3)C2c2ccc(Cl)cc2)o1 (centres undefined) | -0.679
CC(=O)C1(C)OC(N)=C(C#N)C(c2ccccc2)C1(C#N)C#N (centres undefined) | -0.296

Structure (SMILES) | z-score
CCCCOc1ccccc1/C=c1/sc2nc(-c3oc4ccccc4c3C)nn2c1=O | 2.04
CCCOc1ccc(/C(O)=C2/C(=O)C(=O)N(CCN(C)C)C2c2ccncc2)cc1 (centres undefined) | 0.199
Cc1onc(-c2ccccc2Cl)c1C(=O)N1CCN(c2nc3ccccc3s2)CC1 | -0.608
COc1ccc2oc(=O)c(-c3nc(C)cs3)cc2c1 | 0.963
CCOC(=O)CSc1nc(NC#N)nc(N(CC)CC)n1 | -0.374
CCOc1ccc(/C(O)=C2/C(=O)C(=O)N(CCN(C)C)C2c2ccccc2)cc1Cl (centres undefined) | 0.178
CCCCOC(=O)Nc1ccc(S(=O)(=O)Nc2nc(C)cc(C)n2)cc1 | 1.82
COc1ccc(C=NCCC2(O)CC(C)N(C)CC2C)cc1 (centres undefined) | -0.705
Cc1ccc(C(C)C)c(OCCNc2nc3c(c(=O)n(C)c(=O)n3C)n2C)c1 | -0.388
CCOC(=O)CCc1c(C)c(C#N)c2nc3ccccc3n2c1-n1ccnc1C | 0.0322
C=CCSc1nc(C)c(CC=C)c(=O)[nH]1 | -0.59
CC1C[C@@]2(NC(=O)NC2=O)C(C)CN1C (some centres undefined) | -0.13
Cc1nnc(C)n1/N=C/c1cc(Br)cc(Br)c1O | 0.148
Clc1ccc2[nH]c3c(NCCN4CCOCC4)ncnc3c2c1 | 0.291
Cc1cc(C)n(CC(=O)N2c3ccccc3Sc3ccccc32)n1 | 0.867
Cn1c(NCC(O)c2ccccc2)nc2c1c(=O)n(Cc1ccc(Cl)c(Cl)c1)c(=O)n2C (centres undefined) | 0.44
COc1ccccc1-c1nn2c(-c3ccco3)nnc2s1 | -0.311
CCCCNC(=O)c1c(N)n(/N=C/c2cccnc2)c2nc3ccccc3nc12 | -0.352
CCOc1ccc(C2C(C(=O)c3ccc(C)o3)=C(O)C(=O)N2CCCN(CC)CC)cc1 (centres undefined) | -0.0565

From PubChem BioAssay
